PubChem BioAssay (Tox21)
Several values for one entry are separate records, joined by “and”; a condition that tells them apart may be missing. Equal entries are not always repeated. Results filed as inconclusive are left out. Activity calls are given as the source filed them. Unless noted, the call rests on the fitted dose curve; in most records, active means well fitted curve in the direction sought with a large enough effect in the repeat runs; inconclusive means weak or mixed curves; inactive means no such curve, though single readings can be large; an effect the other way counts as inactive or inconclusive.

Experiments:
[1] = qHTS assay to identify small molecule antagonists of the glucocorticoid receptor (GR) signaling pathway - cell viability counter screen (AID 720693); further: nearly all actives have a fitted effect of over 55% in size
[2] = qHTS assay for identifying genotoxic compounds that show differential cytotoxicity against isogenic chicken DT40 cell lines with known DNA damage response pathways - Rad54/Ku70 mutant cell line (AID 743015); further: nearly all actives have a fitted effect of over 60% in size; further: potency means the concentration at half of the fitted maximal effect
[3] = qHTS assay to identify small molecule antagonists of the androgen receptor (AR) signaling pathway - cell viability counter screen (AID 743033; further: nearly all actives have a fitted effect of over 45% in size; further: potency means the concentration at half of the fitted maximal effect)
[4] = qHTS assay to identify small molecule antagonists of the androgen receptor (AR) signaling pathway using the MDA cell line - cell viability counter screen (AID 743041; further: nearly all actives have a fitted effect of over 45% in size; further: potency means the concentration at half of the fitted maximal effect)
Summary of the method: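 R1881-driven MDA-kb2 AR-luc cells, 3,000/well, were dosed with library compounds for 16 h; cell health came from CellTiter-Fluor fluorescence in the reporter wells.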

[5] = qHTS assay to identify small molecule antagonists of the thyroid receptor (TR) signaling pathway - cell viability counter screen (AID 743064); further: nearly all actives have a fitted effect of over 50% in size; further: potency means the concentration at half of the fitted maximal effect
Summary of the method: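 Rat GH3 pituitary tumor cells stably expressing two TR response elements driving luciferase were plated, rested 4 h, then dosed with library compounds and T3 (1 nM final). After 23.5 h at 37 °C, CellTiter-Fluor was added for 30 min and fluorescence recorded.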

[6] = qHTS assay to identify small molecule antagonists of the thyroid receptor (TR) signaling pathway (AID 743065); further: nearly all actives have a fitted effect of over 55% in size; further: potency means the concentration at half of the fitted maximal effect
Summary of the method: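 Antagonism measured as loss of luciferase signal in GH3 cells stably carrying a TRE-luciferase reporter, co-treated with compound and T3 (1 nM final) for 23.5 h at 37 C. Viability was read in the same well by CellTiter-Fluor.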

[7] = system: thyroid hormone receptor (rat, GH3 cells); assay: qHTS assay to identify small molecule agonists of the thyroid receptor (TR) signaling pathway (AID 743066; calls by dose curve)
[8] = biological target: Estrogen receptor (Homo sapiens) (UniProt P03372); assay: qHTS assay to identify small molecule antagonists of the estrogen receptor alpha (ER-alpha) signaling pathway (AID 743069; active means well fitted curve in the direction sought with a large enough effect in the signal ratio in the repeat runs, not every such curve was filed as active; the % refers to the signal ratio)
Summary of the method: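 Compound effects are measured against 17beta-estradiol stimulation in HEK293 cells with a UAS-controlled beta-lactamase reporter for ER-alpha. Exposure lasts 18 hr at 37C; LiveBLAzer B/G FRET substrate follows for 2 hr at room temperature.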

[9] = qHTS assay to identify small molecule antagonists of the estrogen receptor alpha (ER-alpha) signaling pathway - cell viability counter screen (AID 743074; calls by dose curve;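 further: HEK293 cells carrying ER-alpha-UAS-bla reporter stimulated with 17beta-estradiol; nearly all actives have a fitted effect of over 45% in size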)
[10] = biological target: Estrogen receptor (Homo sapiens) (UniProt P03372); assay: qHTS assay to identify small molecule agonists of the estrogen receptor alpha (ER-alpha) signaling pathway (AID 743075; calls by dose curve)
[11] = biological target: Estrogen receptor (Homo sapiens) (UniProt P03372); assay: qHTS assay to identify small molecule agonists of the estrogen receptor alpha (ER-alpha) signaling pathway using the BG1 cell line (AID 743079); further: nearly all actives have a fitted effect of over 20% in size; further: potency means the concentration at half of the fitted maximal effect
[12] = qHTS assay to identify small molecule antagonists of the estrogen receptor alpha (ER-alpha) signaling pathway using the BG1 cell line (AID 743080; calls by dose curve;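 further: BG1 cells stimulated with 17beta-estradiol alongside compound; nearly all actives have a fitted effect of over 25% in size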; further: potency means the concentration at half of the fitted maximal effect)
Summary of the method: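 Readout is ONE-Glo luminescence, taken 30 min at room temperature after reagent addition, preceded by a CellTiter-Fluor viability read; BG1-Luc-4E2 cells had received compound and 17beta-estradiol for 21.5 h at 37 C.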

[13] = qHTS assay to identify small molecule antagonists of the estrogen receptor alpha (ER-alpha) signaling pathway using the BG1 cell line - cell viability counter screen (AID 743081);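 further: compound given together with 17beta-estradiol as the ER stimulus; nearly all actives have a fitted effect of over 45% in size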
Aromatase (Homo sapiens) = Aromatase (Homo sapiens) (UniProt P11511); assay: qHTS assay to identify aromatase inhibitors (AID 743083); further: nearly all actives have a fitted effect of over 55% in size; further: potency means the concentration at half of the fitted maximal effect
[14] = qHTS assay to identify aromatase inhibitors - cell viability counter screen (AID 743084);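 further: cells stimulated with testosterone during compound exposure; nearly all actives have a fitted effect of over 55% in size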; further: potency means the concentration at half of the fitted maximal effect
[15] = biological target: Androgen receptor (Homo sapiens) (UniProt P10275); assay: qHTS assay to identify small molecule antagonists of the androgen receptor (AR) signaling pathway (AID 743035; active means well fitted inhibition curve with a large enough effect in the signal ratio in the repeat runs, not every such curve was filed as active; the % refers to the signal ratio)
Summary of the method: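 HEK293 cells stably carrying a UAS-driven beta-lactamase reporter (AR-UAS-bla GripTite) were plated for 4 h at 37C, then given compound and the agonist R1881 and incubated 16 h. Reporter activity was read by LiveBLAzer B/G FRET fluorescence after 2 h at room temperature.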

[16] = biological target: Androgen receptor (Homo sapiens) (UniProt P10275); assay: qHTS assay to identify small molecule agonists of the androgen receptor (AR) signaling pathway using the MDA cell line (AID 743040; further: nearly all actives have a fitted effect of over 20% in size); conditions: MDA-kb2 AR-luc cells, MMTV luciferase, 16 h; activity change: at 70.3 µM (top of the series), stronger effect = higher value
Summary of the method: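 After a 5 h incubation at 37C and 0% CO2, MDA-kb2 reporter cells were dosed with compounds in DMSO and kept 16 h under the same conditions. Luciferase activity was then read as luminescence with ONE-Glo.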

[17] = biological target: Androgen receptor (Homo sapiens) (UniProt P10275); assay: qHTS assay to identify small molecule antagonists of the androgen receptor (AR) signaling pathway using the MDA cell line (AID 743042; further: nearly all actives have a fitted effect of over 55% in size)
Summary of the method: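 Antagonist mode: compounds plus R1881 agonist added to MDA-kb2 AR-luc cells, incubated 16 h at 37C. Luciferase reporter luminescence quantified, with multiplexed CellTiter-Fluor readout for cell viability.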

[18] = qHTS assay for identifying genotoxic compounds that show differential cytotoxicity against isogenic chicken DT40 cell lines with known DNA damage response pathways - wild type cell line (AID 743012); further: nearly all actives have a fitted effect of over 60% in size; further: potency means the concentration at half of the fitted maximal effect
Summary of the method: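 Parental DNA repair-proficient DT40 cells, 300 per well, were pre-incubated ~0.5 h at 37 C/5% CO2, pin-dosed with compounds in DMSO, then incubated 40 h. Viability was read as CellTiter-Glo luminescence after 30 min at room temperature.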

[19] = qHTS assay for identifying genotoxic compounds that show differential cytotoxicity against isogenic chicken DT40 cell lines with known DNA damage response pathways - Rev3 mutant cell line (AID 743014); further: nearly all actives have a fitted effect of over 55% in size; further: potency means the concentration at half of the fitted maximal effect

Measured: Potency

Estrogen receptor (Homo sapiens), sequence (P03372 whole entry, looked up): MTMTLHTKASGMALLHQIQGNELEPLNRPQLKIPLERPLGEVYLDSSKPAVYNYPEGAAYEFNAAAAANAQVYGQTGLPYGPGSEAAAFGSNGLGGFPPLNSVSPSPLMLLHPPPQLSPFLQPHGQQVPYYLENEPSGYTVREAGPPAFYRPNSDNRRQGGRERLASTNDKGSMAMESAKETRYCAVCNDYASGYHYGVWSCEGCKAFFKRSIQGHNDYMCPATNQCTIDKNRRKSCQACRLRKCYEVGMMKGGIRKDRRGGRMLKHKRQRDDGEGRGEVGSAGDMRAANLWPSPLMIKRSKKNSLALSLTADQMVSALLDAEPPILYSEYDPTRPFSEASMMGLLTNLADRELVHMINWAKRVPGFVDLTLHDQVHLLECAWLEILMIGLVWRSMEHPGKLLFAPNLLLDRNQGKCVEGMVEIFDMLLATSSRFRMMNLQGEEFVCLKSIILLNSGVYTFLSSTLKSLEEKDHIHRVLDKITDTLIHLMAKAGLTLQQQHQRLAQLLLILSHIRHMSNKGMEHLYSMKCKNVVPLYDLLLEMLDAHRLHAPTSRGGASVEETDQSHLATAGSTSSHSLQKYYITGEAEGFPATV
Aromatase (Homo sapiens), sequence (P11511 whole entry, looked up): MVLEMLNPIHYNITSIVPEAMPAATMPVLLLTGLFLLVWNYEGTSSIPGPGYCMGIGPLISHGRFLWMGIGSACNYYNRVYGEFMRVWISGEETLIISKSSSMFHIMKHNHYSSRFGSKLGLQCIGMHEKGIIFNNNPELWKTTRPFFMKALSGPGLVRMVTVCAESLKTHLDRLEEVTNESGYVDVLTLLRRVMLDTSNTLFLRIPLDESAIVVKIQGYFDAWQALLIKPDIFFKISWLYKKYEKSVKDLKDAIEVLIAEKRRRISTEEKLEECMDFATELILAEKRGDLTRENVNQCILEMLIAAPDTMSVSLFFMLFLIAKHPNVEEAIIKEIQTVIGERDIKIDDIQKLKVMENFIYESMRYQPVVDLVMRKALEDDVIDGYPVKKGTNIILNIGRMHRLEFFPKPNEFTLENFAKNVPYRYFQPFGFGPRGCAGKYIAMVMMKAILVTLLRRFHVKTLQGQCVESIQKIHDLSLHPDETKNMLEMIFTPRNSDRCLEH
Androgen receptor (Homo sapiens), sequence (P10275 whole entry, looked up): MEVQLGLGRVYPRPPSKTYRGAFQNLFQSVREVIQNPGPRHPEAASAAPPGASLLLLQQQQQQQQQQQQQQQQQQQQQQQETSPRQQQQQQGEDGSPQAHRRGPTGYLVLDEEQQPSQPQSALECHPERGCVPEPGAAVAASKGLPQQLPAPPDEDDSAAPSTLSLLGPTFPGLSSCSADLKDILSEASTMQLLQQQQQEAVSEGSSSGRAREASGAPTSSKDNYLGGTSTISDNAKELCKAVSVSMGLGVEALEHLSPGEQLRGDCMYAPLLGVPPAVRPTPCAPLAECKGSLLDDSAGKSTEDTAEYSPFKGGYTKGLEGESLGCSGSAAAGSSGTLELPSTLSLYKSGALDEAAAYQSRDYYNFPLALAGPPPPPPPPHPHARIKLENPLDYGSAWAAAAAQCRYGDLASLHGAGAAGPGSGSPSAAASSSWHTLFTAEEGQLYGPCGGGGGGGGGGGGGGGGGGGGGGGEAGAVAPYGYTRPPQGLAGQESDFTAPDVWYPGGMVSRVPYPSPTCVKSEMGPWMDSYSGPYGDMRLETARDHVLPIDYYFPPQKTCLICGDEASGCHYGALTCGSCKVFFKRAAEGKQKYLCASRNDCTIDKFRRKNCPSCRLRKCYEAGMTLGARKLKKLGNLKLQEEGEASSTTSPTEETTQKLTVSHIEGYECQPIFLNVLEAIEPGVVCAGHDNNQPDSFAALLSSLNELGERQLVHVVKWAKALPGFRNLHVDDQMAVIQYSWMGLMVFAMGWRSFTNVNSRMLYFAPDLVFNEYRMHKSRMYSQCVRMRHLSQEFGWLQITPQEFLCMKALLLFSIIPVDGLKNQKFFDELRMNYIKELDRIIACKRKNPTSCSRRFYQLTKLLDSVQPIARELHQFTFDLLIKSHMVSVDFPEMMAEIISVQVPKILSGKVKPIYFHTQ

CCSCc1ccccc1OC(=O)NC
inactive: [1] | [2] | [3] | [4] | [5] | [6] | [7] | [8] | [9] | [10] | [11] | [12] | [13] | Aromatase (Homo sapiens) | [14]

CC[N+]1(CCOC(=O)C(O)(c2ccccc2)c2ccccc2)CCCCC1
active: [11] 8.41 µM
inactive: [1] | [3] | [4] | [5] | [6] | [7] | [8] | [9] | [12] | [13] | Aromatase (Homo sapiens) | [14]

COC(=O)C1(O)c2ccccc2-c2ccccc21
inactive: [1] | [2] | [3] | [15] | [16] | [4] | [17] | [5] | [6] | [7] | [8] | [9] | [10] | [11] | [12] | [13] | Aromatase (Homo sapiens) | [14]

O=C(O)C(F)(F)C(F)(F)C(F)(F)C(F)(F)C(F)(F)F
inactive: [1] | [18] | [2] | [3] | [4] | [5] | [6] | [7] | [9] | [10] | [11] | [13] | Aromatase (Homo sapiens)

Cc1cccc(C)c1NC1=NCCCS1
inactive: [1] | [19] | [4] | [5] | [6] | [7] | [8] | [9] | [10] | [11] | [12] | Aromatase (Homo sapiens) | [14]

CC(C)OC(=O)Cc1ccccc1
inactive: [18] | [19] | [2] | [3] | [4] | [5] | [6] | [7] | [9] | [10] | [11] | [13] | Aromatase (Homo sapiens) | [14]

CCCCNC(=O)OCC#CI
inactive: [7] | [10] | [13]
active: [18] 3.05 µM and 611 nM | [19] 1.36 µM and 1.22 µM | [2] 2.72 µM and 969 nM | [3] 12.2 µM and 19.5 µM | [4] 60.8 µM | [5] 6.82 µM and 4.33 µM | [6] 9.64 µM and 4.86 µM | [12] 60.8 µM and 68.6 µM | Aromatase (Homo sapiens) 4.83 µM and 13.7 µM | [14] 6.08 µM and 17.2 µM

O=C(O)c1cc(Cl)ccc1Cl
inactive: [18] | [19] | [2] | [3] | [4] | [5] | [6] | [7] | [9] | [13] | Aromatase (Homo sapiens) | [14]
